{"source": "PubChem BioAssay AID651658", "about": "(Broad Institute, 2012)", "note": "Hit rate of the full screen: of about 340,000 compounds, about 5,100 (1.5%) were called active.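 The calls were made as follows: active = mean Tm shift, scaled 0 neutral to 100 positive control, at about 1.3% or above, every replicate too (limit read from the data); inconclusive = no clear call, values can overlap the other calls; inactive = the rest.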 Many of the other results were omitted from the sample, so actives are more common in it than they were."}
{"target": "Fibroblast growth factor 22 (Homo sapiens) (UniProt Q9HCT0)", "sequence (Q9HCT0 whole entry, looked up)": "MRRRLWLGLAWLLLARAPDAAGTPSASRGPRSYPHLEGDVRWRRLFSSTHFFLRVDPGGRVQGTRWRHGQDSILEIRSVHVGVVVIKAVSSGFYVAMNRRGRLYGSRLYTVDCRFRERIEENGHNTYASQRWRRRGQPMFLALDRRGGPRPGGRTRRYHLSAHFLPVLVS", "assay": "binders of human FGF22 protein, primary screen, FGF22 synaptogenesis inhibitor project, biophysical, thermal shift, single point (AID 651658)", "settings": "recombinant FGF22 thermal shift, SYPRO orange fluorescence; at 9.99 µM; hits give high values; percent of sucrose octasulfate shift, DMSO zero"}
{"smiles": "COc1cccc(NC(=O)C[C@H]2CC[C@@H]3[C@@H](COc4ccc(NC(=O)C5CCOCC5)cc4C(=O)N3C)O2)c1", "activity (Tm shift, normalised)": "0.326% (inactive)"}
{"smiles": "COc1ccc(NC(=O)N(C)C[C@H]2OCCCC[C@H](C)Oc3ccc(NC(=O)c4ccncc4)cc3C(=O)N([C@H](C)CO)C[C@@H]2C)cc1", "activity (Tm shift, normalised)": "-0.473% (inactive)"}
{"smiles": "O=C(NC[C@@H]1[C@@H](c2ccccc2)[C@H](CO)N1C(=O)Cc1cccnc1)C1CC1", "activity (Tm shift, normalised)": "-1.07% (inactive)"}
{"smiles": "Cn1cccc1/C=C1\\SC(=O)N(CC(=O)Nc2ccc(F)cc2)C1=O", "activity (Tm shift, normalised)": "43% (active)"}
{"smiles": "COc1cccc(/C=N/Nc2ccc(S(=O)(=O)Nc3ccccc3C(=O)O)cc2[N+](=O)[O-])c1O", "activity (Tm shift, normalised)": "0.209% (inactive)"}
{"smiles": "CCOc1ccc(NC(=O)CSc2nc3c(c(=O)n2-c2ccccc2OC)SCC3)cc1", "activity (Tm shift, normalised)": "-0.136% (inactive)"}
{"smiles": "O=C(NCCc1c[nH]c2ccc(Cl)cc12)c1ccc([N+](=O)[O-])cc1", "activity (Tm shift, normalised)": "-0.153% (inactive)"}
{"smiles": "CO[C@@H]1CN(C)C(=O)c2ccc(NC(=O)Nc3cc(Cl)cc(Cl)c3)cc2OC[C@H](C)NC[C@H]1C", "activity (Tm shift, normalised)": "-0.905% (inactive)"}
{"smiles": "O=C(C[C@H]1CC[C@H]2[C@@H](COC[C@H](O)CN2C(=O)c2ccccc2F)O1)NCc1ccccc1", "activity (Tm shift, normalised)": "0.053% (inactive)"}
{"smiles": "O=C(NCC1CC1)[C@H]1[C@H](CO)[C@H]2Cn3c(ccc(/C=C/c4ccccc4)c3=O)[C@@H]1N2C(=O)C1CCC1", "activity (Tm shift, normalised)": "0.006% (inactive)"}
{"smiles": "CO[C@H](CN(C)C(=O)c1cnccn1)[C@@H](C)CN([C@@H](C)CO)S(=O)(=O)c1ccc(C)cc1", "activity (Tm shift, normalised)": "0.044% (inactive)"}
{"smiles": "COc1ccccc1C(=O)Nc1ccccc1C(=O)Nc1ccccc1", "activity (Tm shift, normalised)": "-0.098% (inactive)"}
{"smiles": "CCC(=O)N1CCCCN2[C@H](CO)[C@@H](c3ccc(-c4cccnc4)cc3)[C@H]2C1", "activity (Tm shift, normalised)": "0.191% (inactive)"}
{"smiles": "CSc1ccc(/C=N\\NC(=O)CC(=O)NC(C)C)cc1", "activity (Tm shift, normalised)": "43.1% (active)"}
{"smiles": "COc1ccc(NC(=O)N[C@@H]2CC[C@H](CC(=O)NC3CCC3)O[C@H]2CO)cc1", "activity (Tm shift, normalised)": "-0.109% (inactive)"}
{"smiles": "C[C@H](CO)N1C[C@H](C)[C@@H](CN(C)Cc2ccc(C(=O)O)cc2)Oc2ccc(NC(=O)Cn3cnnn3)cc2CC1=O", "activity (Tm shift, normalised)": "-0.125% (inactive)"}
{"smiles": "CN1CCN(/N=C/c2ccc(C#N)cc2)CC1", "activity (Tm shift, normalised)": "0.346% (inactive)"}
{"smiles": "CC(C(=O)O)n1cnc2sc3c(c2c1=O)CCCC3", "note": "(configuration not stated)", "activity (Tm shift, normalised)": "43.5% (active)"}
{"smiles": "COc1ccc2c3c([nH]c2c1)[C@H](CO)N(C(C)=O)CC31CN(S(=O)(=O)c2cccs2)C1", "activity (Tm shift, normalised)": "-10.2% (inactive)"}
{"smiles": "OC[C@H]1[C@H](c2ccc(-c3cccnc3)cc2)[C@H]2CN(Cc3ccccn3)CCCCN21", "activity (Tm shift, normalised)": "1.51% (active)"}
{"smiles": "C[C@H](CO)N1C[C@H](C)[C@H](CN(C)Cc2ccc(C(=O)O)cc2)OCc2cn(nn2)CCCC1=O", "activity (Tm shift, normalised)": "-0.002% (inactive)"}
{"smiles": "CCCc1cc(=O)[nH]c(SCC(=O)Nc2ccc(C(=O)Nc3ccccc3OC)cc2)n1", "activity (Tm shift, normalised)": "-0.412% (inactive)"}
{"smiles": "COc1ccc(Cn2c(-c3ccc(Cl)cc3)c[n+]3ccccc23)cc1", "activity (Tm shift, normalised)": "44% (active)"}
{"smiles": "O=C(C1CCCCC1)N1CC2(C1)[C@H](c1ccccc1)[C@@H](CO)N2CCC(F)(F)F", "activity (Tm shift, normalised)": "-0.014% (inactive)"}
{"smiles": "C/C=C/c1cnc2c(c1)C(=O)N([C@@H](C)CO)C[C@@H](C)[C@@H](CN(C)S(=O)(=O)c1ccccc1F)O2", "activity (Tm shift, normalised)": "0.721% (inactive)"}
{"smiles": "Cc1c(CCO)sc[n+]1CC(=O)OC12CC3CC(CC(C3)C1)C2", "activity (Tm shift, normalised)": "1.45% (active)"}
{"smiles": "Cc1cc(C)cc(OCC(=O)NNC(=O)CCN2C(=O)c3ccccc3C2=O)c1", "activity (Tm shift, normalised)": "43.2% (active)"}
{"smiles": "CS(=O)(=O)N1[C@H](CO)[C@H](c2ccccc2)C12CN(C(=O)C1CC1)C2", "activity (Tm shift, normalised)": "-0.066% (inactive)"}
{"smiles": "CC(C)C(C(=O)NCc1ccco1)N(CC1CCCO1)C(=O)CNS(=O)(=O)c1ccc(F)cc1", "note": "(configuration not stated)", "activity (Tm shift, normalised)": "-0.278% (inactive)"}
{"smiles": "COc1ccccc1CNC(=O)COc1ccc(C)nc1[N+](=O)[O-]", "activity (Tm shift, normalised)": "0.224% (inactive)"}
{"smiles": "COc1cc(OC)cc(-c2nc3ccccc3c(=O)n2NC(=O)c2cccnc2Cl)c1", "activity (Tm shift, normalised)": "0.323% (inactive)"}
{"smiles": "COc1ccc2c3c([nH]c2c1)[C@H](CO)N(C(=O)c1ccccc1)CC31CN(C(=O)Nc2cccc(F)c2)C1", "activity (Tm shift, normalised)": "0.15% (inactive)"}
{"smiles": "C(=N\\Nc1ccc2ccccc2n1)/c1ccc2c(c1)OCO2", "activity (Tm shift, normalised)": "41.5% (inactive)"}
{"smiles": "Cc1ccc(NC(=O)CN(C)CC(=O)Nc2cccc(F)c2)cc1[N+](=O)[O-]", "activity (Tm shift, normalised)": "43.3% (active)"}
{"smiles": "COc1ccccc1C(=O)c1ccccc1C(=O)c1ccccc1", "activity (Tm shift, normalised)": "43.7% (active)"}
{"smiles": "CCC1(C)COC(c2ccc(OC)c(OC)c2)OC1", "note": "(configuration not stated)", "activity (Tm shift, normalised)": "-0.154% (inactive)"}
{"smiles": "C[C@@H]1CCCCO[C@@H](CN(C)Cc2ccc(C(=O)O)cc2)[C@H](C)CN([C@H](C)CO)C(=O)c2cc(NS(=O)(=O)c3cccs3)ccc2O1", "activity (Tm shift, normalised)": "-0.274% (inactive)"}
{"smiles": "Cc1cc(C)c(-c2c(O)c3ccccc3n(C)c2=O)c(C)c1", "activity (Tm shift, normalised)": "-0.131% (inactive)"}
{"smiles": "O=C(NCC[C@H]1CC[C@@H](NC(=O)C2CCCC2)[C@@H](CO)O1)c1cc(Cl)cc(Cl)c1", "activity (Tm shift, normalised)": "0.127% (inactive)"}
{"smiles": "CN(CCc1cn[nH]c1)C(=O)CC1C(=O)NCCN1Cc1cccc(Oc2ccccc2)c1", "note": "(configuration not stated)", "activity (Tm shift, normalised)": "0.231% (inactive)"}
{"smiles": "COc1ccc(S(=O)(=O)N(C)C[C@@H]2Oc3ccc(NC(=O)CCN4CCOCC4)cc3CC(=O)N([C@@H](C)CO)C[C@@H]2C)cc1", "activity (Tm shift, normalised)": "-0.109% (inactive)"}
{"smiles": "COc1ccccc1NC(=O)N1C[C@@H](O)COC[C@H]2O[C@@H](CC(=O)NCc3ccccc3)CC[C@@H]21", "activity (Tm shift, normalised)": "-0.018% (inactive)"}
{"smiles": "O=C(C[C@H]1CC[C@H]2[C@@H](COC[C@@H](O)CN2S(=O)(=O)c2cccc(Cl)c2)O1)NC1CCCC1", "activity (Tm shift, normalised)": "-0.093% (inactive)"}
{"smiles": "CN1CCCc2nc(-c3ccccc3)ccc21", "activity (Tm shift, normalised)": "42.2% (inactive)"}
{"smiles": "CCSc1nc2sc3c(c2c(=O)[nH]1)CC(C)(C)OC3", "activity (Tm shift, normalised)": "-0.053% (inactive)"}
{"smiles": "CCc1nnc(NS(=O)(=O)c2ccc(NC(=S)NC(=O)c3cccs3)cc2)s1", "activity (Tm shift, normalised)": "0.364% (inactive)"}
{"smiles": "COc1ccc(C2=NN(C(=O)c3ccccc3C(=O)O)C(c3ccccc3O)C2)cc1", "note": "(configuration not stated)", "activity (Tm shift, normalised)": "-0.24% (inactive)"}
{"smiles": "S=C(c1ccc(-c2ccccc2)o1)N1CCCCC1", "activity (Tm shift, normalised)": "43.4% (active)"}
{"smiles": "COCC(=O)Nc1ccc2c(c1)OC[C@H](C)N(C(=O)COC)C[C@@H](C)[C@H](OC)CN(C)C2=O", "activity (Tm shift, normalised)": "0.165% (inactive)"}
{"smiles": "C/C=C/c1ccc([C@@H]2[C@@H](CO)N(C(=O)c3ccccc3)C23CN(C(C)=O)C3)cc1", "activity (Tm shift, normalised)": "-0.191% (inactive)"}
{"smiles": "Cc1cc(C)n(S(=O)(=O)c2cccc([N+](=O)[O-])c2)n1", "activity (Tm shift, normalised)": "-0.005% (inactive)"}
{"smiles": "COc1ccc(S(=O)(=O)N[C@H]2CC[C@H](CCn3cc(C(C)C)nn3)O[C@@H]2CO)cc1", "activity (Tm shift, normalised)": "0.529% (inactive)"}
{"smiles": "Cc1ccc(S(=O)(=O)NC2CCCCCC2)cc1", "activity (Tm shift, normalised)": "43% (active)"}
{"smiles": "C[C@@H]1CN([C@@H](C)CO)C(=O)c2cc(NC(=O)Cc3ccccc3)ccc2O[C@H]1CN(C)CC1CC1", "activity (Tm shift, normalised)": "0.206% (inactive)"}
{"smiles": "COCC(=O)N1[C@@H](CO)[C@H](c2ccccc2)C12CN(C(=O)NC1CCCCC1)C2", "activity (Tm shift, normalised)": "0.045% (inactive)"}
{"smiles": "COc1ccc(S(=O)(=O)N[C@@H]2CC[C@@H](CC(=O)N3CCC(Cc4ccccc4)CC3)O[C@@H]2CO)cc1", "activity (Tm shift, normalised)": "0.502% (inactive)"}
{"smiles": "C[C@@H]1CN([C@@H](C)CO)C(=O)c2cccc(NC(=O)Nc3ccc(C(F)(F)F)cc3)c2O[C@@H]1CN(C)S(=O)(=O)c1ccc(F)cc1", "activity (Tm shift, normalised)": "-0.433% (inactive)"}
{"smiles": "CN1c2ccc(-c3ccc(F)cc3)cc2[C@@H]2[C@@H](CCN2C(=O)c2cccnc2)[C@H]1CO", "activity (Tm shift, normalised)": "-0.025% (inactive)"}
{"smiles": "O=C(C[C@@H]1CC[C@@H](NC(=O)c2ccc3c(c2)OCO3)[C@H](CO)O1)NCc1ccc(Cl)cc1", "activity (Tm shift, normalised)": "-0.267% (inactive)"}
{"smiles": "Oc1ccc(-c2nncn2-c2ccccc2)cc1", "activity (Tm shift, normalised)": "43.1% (active)"}
{"smiles": "CCN(CC)C(=O)C(=O)Nc1cccc(Br)c1", "activity (Tm shift, normalised)": "43.2% (active)"}
{"smiles": "Cc1cccc(-c2ccc([C@@H]3[C@@H](CO)N4CCCCN(S(=O)(=O)c5cccs5)C[C@H]34)cc2)c1", "activity (Tm shift, normalised)": "-0.206% (inactive)"}
{"smiles": "O=C(N[C@@H]1CC[C@@H](CC(=O)N2CCc3ccccc3C2)O[C@@H]1CO)C1CCOCC1", "activity (Tm shift, normalised)": "-0.035% (inactive)"}
{"smiles": "CCOc1ccc(/C=N\\NC(=O)c2c(C)nc3cc(C)ccn23)cc1", "activity (Tm shift, normalised)": "-0.098% (inactive)"}
{"smiles": "CC(=O)O[C@]1(C(C)=O)CC[C@H]2[C@@H]3C=C(C)C4=CC(=O)CC[C@]4(C)[C@H]3CC[C@@]21C", "activity (Tm shift, normalised)": "-0.13% (inactive)"}
{"smiles": "CC(=O)c1c(C)[nH]c(C(=O)Nc2cc(S(=O)(=O)N(C)C)ccc2C)c1C", "activity (Tm shift, normalised)": "43.3% (active)"}
{"smiles": "CC(C)NC(=O)N[C@@H]1CC[C@@H](CCNS(=O)(=O)Cc2ccccc2)O[C@@H]1CO", "activity (Tm shift, normalised)": "-0.299% (inactive)"}
{"smiles": "Cc1ccc(S(=O)(=O)N(Cc2ccccc2)c2ccccn2)cc1[N+](=O)[O-]", "activity (Tm shift, normalised)": "-0.192% (inactive)"}
{"smiles": "O=C(NN=Cc1ccc([N+](=O)[O-])cc1)C1CC1", "activity (Tm shift, normalised)": "-0.001% (inactive)"}
{"smiles": "CCn1c(SCC(=O)N(C)C2CCS(=O)(=O)C2)nnc1-c1cccs1", "note": "(configuration not stated)", "activity (Tm shift, normalised)": "43.9% (active)"}
{"smiles": "O=C(c1ccncc1)N1C[C@H]2[C@@H](c3ccccc31)[C@H](CO)N2C(=O)Nc1ccc(F)cc1", "activity (Tm shift, normalised)": "-0.662% (inactive)"}
{"smiles": "CC(C)NC(=O)Nc1ccc2c(c1)C(=O)N([C@H](C)CO)C[C@H](C)[C@@H](CN(C)Cc1ccc3c(c1)OCO3)OCCCC[C@H](C)O2", "activity (Tm shift, normalised)": "-0.249% (inactive)"}
{"smiles": "CS(=O)(=O)N1[C@H](C#N)[C@H](c2ccccc2-c2ccc(F)cc2)[C@@H]1CO", "activity (Tm shift, normalised)": "0.124% (inactive)"}
{"smiles": "COCCn1c(Cc2cccn2C)nnc1SCC(=O)Nc1nccs1", "activity (Tm shift, normalised)": "0.285% (inactive)"}
{"smiles": "O=C(OCc1cc(Cl)ccc1OC(F)F)c1cccnc1", "activity (Tm shift, normalised)": "43.6% (active)"}
{"smiles": "O=C(C[C@H]1CC[C@@H]2[C@H](COC[C@@H](O)CN2C(=O)Nc2ccc(C(F)(F)F)cc2)O1)NCCc1ccncc1", "activity (Tm shift, normalised)": "-0.088% (inactive)"}
{"smiles": "COc1ccc(N2CCN(C(=O)COC(=O)c3cccc(S(=O)(=O)Nc4ccccc4OC)c3)CC2)cc1", "activity (Tm shift, normalised)": "-0.159% (inactive)"}
